# PubChem BioAssay AID686979 (National Center for Advancing Translational Sciences (NCATS), 2013)
# Screen size: about 420,000 compounds; about 50,000 (12%) were called active. Inconclusive results (about 26%) are left out. The sample holds actives, similar compounds and a random draw of the others, so the mix is not that of the screen. A number with no mark means an inactive call. The call rests on the fitted dose curve; in most records, active means well fitted inhibition curve with a large enough effect; inconclusive means small, poorly fitted or top-dose-only effect; inactive means flat fitted curve, though single readings scatter.
# Assay: qHTS for Inhibitors of human tyrosyl-DNA phosphodiesterase 1 (TDP1): qHTS in cells in presence of CPT; further: nearly all actives have a fitted effect of over 55% in size
# Details: chicken DT40 Tdp1-/-;hTDP1 cells + 20 nM CPT, ATP luminescence, 48 h; series mostly up to 46.2 µM; activity change, negative = growth inhibition: at the top concentration
# Method in brief: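 Cell growth measured by CellTiter-Glo luminescence after a minimum 48 h, 37 C compound exposure with 20 nM CPT in Tdp1-knockout DT40 cells stably expressing hTDP1, seeded 400/well; qHTS titration format.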
# On the % scale 0 is the no-effect control and ±100 the full control effect; potency means the concentration at half of the fitted maximal effect.
Structure (SMILES),"activity change, negative = growth inhibition [%]",Potency
O=C1C=CC(=O)N1c1ccc(N2CCCCC2)cc1,–,1.16 µM (active)
COCC(C)NC(=O)COc1nncc2ccccc12 (stereo not given),-4.2,–
CN(C(=O)C1CCN(c2ncnc3c2nc2n3CCCCC2)CC1)C1CCCCC1,–,20.6 µM (active)
CC(=O)c1cnc(SCC(=O)O)nc1C,5.08,–
O=C(Nc1ccccc1C(=O)NCC1CCCO1)c1ccccc1F (stereo not given),6.83,–
N/C(=N\OC(=O)CCn1cccc(C(F)(F)F)c1=O)c1ccc(OC(F)(F)F)cc1,-10.4,–
CC1(C)O[C@@H]2[C@H](O1)[C@@H](CO)O[C@H]2n1c(N2CCCCC2)nc2c(N)ncnc21,3.84,–
O=C(O)c1ccccc1-c1ccccc1C(=O)NCCc1ccccc1,13.9,–
O=C(NCc1nnc(SCC(=O)N2CCCc3ccccc32)o1)c1ccccc1F,-15,–
O=C(OCC(=O)N1CCCC1=O)c1cc(S(=O)(=O)N2CCOCC2)ccc1Cl,3.27,–
Cc1nccn1-c1ccc(NC(=O)[C@H]2O[C@@H](n3cnc4c(N)ncnc43)[C@H](O)[C@@H]2O)cc1,1.02,–
COc1ccc(-c2onc(C)c2C)cc1S(=O)(=O)NCC1CCN(Cc2cccc(F)c2)CC1,–,20.6 µM (active)
COCCNC(=O)c1ccc(Cn2c(SCC(=O)NCC3CCCO3)nc3ccc(Br)cc3c2=O)cc1 (stereo not given),-4.66,–
Cc1cc(C)cc(NS(=O)(=O)c2cc3c(cc2C)NC(=O)CO3)c1,–,16.4 µM (active)
O=C(NCC(=O)N1CCN(c2ccccc2O)CC1)c1ccc2ccccc2c1,–,18.4 µM (active)
COc1cc(NC(=O)C2CC(c3ccccc3O)=NO2)c(OC)cc1Cl (stereo not given),22.2,–
COc1cccc(C(=O)Nc2nnc(S(=O)(=O)N(C)c3ccccc3)s2)c1,-2.7,–
NS(=O)(=O)c1cccnc1Nc1cccc(Cl)c1,-0.722,–
COc1cc(OC)c(C2C=C(C(=O)O)Nc3ncnn32)cc1OC (stereo not given),0.986,–
CCOc1ccc(CN2CCN(Cc3ccc(C)o3)CC2CCO)cc1 (stereo not given),-29,–
COc1ccc(Br)cc1C1CC(=O)Nc2c1c(C)nn2-c1nc(C)cc(C)n1 (stereo not given),–,16.4 µM (active)
COc1ccccc1NC1=NC(c2ccc(Cl)cc2)N=C(N)N1 (stereo not given),–,5.17 µM (active)
O=C(CSc1nnc(CNC(=O)c2ccc(F)cc2)o1)Nc1ccc2c(c1)OCO2,-15.9,–
Cc1cccc(C(=O)OCC(=O)Nc2ccc(F)cc2)c1,-20.9,–
Cc1ccc(C(=O)Cn2cccn2)cc1,-0.868,–

Structure (SMILES),"activity change, negative = growth inhibition [%]",Potency
CC(C)(C)c1cc(=O)n2c(nc3ccccc32)[nH]1,-28.4,–
CCc1ccc(CNC(=O)C2CCN(c3nn4cc(-c5ccc(F)cc5)nc4s3)CC2)cc1,-23,–
Cc1ccc(-c2n[nH]c(=S)n2/N=C/c2cc3c(cc2[N+](=O)[O-])OCO3)cc1,-1.27,–
COc1ccccc1C(=O)NNC(=O)CCN1C(=O)/C(=C\c2ccccc2)SC1=S,1.22,–
NS(=O)(=O)c1ccc2nc(NC(=O)CS(=O)(=O)c3ccc(F)cc3)sc2c1,12.2,–
O=C(NNC(=S)NCc1ccco1)C(c1ccccc1)c1ccccc1,2.82,–
Fc1ccccc1COc1cccc2cccnc12,6.88,–
COCc1cc(=O)oc2cc(NS(=O)(=O)c3ccc(C)cc3)ccc12,-6.27,–
O=C(NCc1ccccn1)c1cc(Br)ccc1Cl,-2.09,–
O=C(CN1C(=O)CC(c2ccccc2)S(=O)(=O)c2ccccc21)NC1CCCC1 (stereo not given),-12.7,–
COC[C@@H]1NS(=O)(=O)c2ccc(Br)cc2O[C@H]1c1ccccc1,-25.1,–
CC(=O)Nc1ccc(NS(=O)(=O)c2ccc3c(c2)NC(=O)CC(=O)N3)cc1,4.03,–
C=CCn1c(C)cc(C2=NNC(=NCC)SC2)c1C,–,16.4 µM (active)
O=C(COc1ccccc1Cl)Nn1cnnc1,5.43,–
COc1ccc2[nH]cc(CCN3C(=O)c4ccc(C(=O)O)cc4C3=O)c2c1,-5.94,–
CC1Cc2ccccc2N1CC(=O)Nc1ccc(S(N)(=O)=O)cc1 (stereo not given),-8.99,–
Cn1cc[n+](C)c1COc1ccc(C=O)cc1,-5.51,–
Cc1cccc(NC(=O)c2nnn(-c3cccc(C(F)(F)F)c3)c2N)c1,-0.269,–
COC(=O)N/N=C/c1c[n+]([O-])c2ccccc2[n+]1[O-],-9.69,–
CCOC(=O)c1sc(=S)n2c1[nH]c(=O)c1ccc(C(=O)OC)cc12,–,10.3 µM (active)
CCOc1cc(/C=C(\C#N)c2nc(-c3cccs3)c(NC(C)=O)s2)ccc1O,–,2.31 µM (active)
COc1ccc(NC(=O)CC2COc3ccccc3O2)c(OC)c1 (stereo not given),-21,–
COc1cc2nc(NCC(C)c3ccccc3)n3nc(-c4ccccc4)nc3c2cc1OC (stereo not given),–,16.4 µM (active)
O=C(COC(=O)c1cc2c(s1)CCCC2)NCc1ccccc1Cl,-21.5,–
N#CC1=C(N)Oc2c(sc3ccccc23)C1c1ccco1 (stereo not given),–,7.31 µM (active)

Structure (SMILES),"activity change, negative = growth inhibition [%]",Potency
CC(C)C[C@H](NC(=O)Nc1cccc(C(F)(F)F)c1)C(=O)O,1.51,–
CCOC(=O)c1sc(NC(=O)/C=C/c2ccc(C(C)C)cc2)c(C(=O)OCC)c1C,5.17,–
CC1CCCN(Cc2c(O)ccc3c(=O)c(Oc4ccc(C(C)(C)C)cc4)c(C(F)(F)F)oc23)C1 (stereo not given),-18.6,–
COc1ccc(CNC(=O)c2cc3c(=O)[nH]c4ccccc4c3s2)cc1,-18.7,–
Cc1cccc(-n2c(=O)c3c(c4cc(C)ccc4n3C)n(CC(=O)Nc3ccccc3Cl)c2=O)c1,0.458,–
COc1ccc(Cn2c(=O)cc(C)[nH]c2=S)cc1,5.33,–
S=c1ccc2ccccc2[nH]1,–,13 µM (active)
COc1cccc(N(CC(=O)Nc2cccc(F)c2)S(C)(=O)=O)c1,-23.4,–
O=C(COc1ccc(Br)cc1)OCC(=O)c1ccc[nH]1,-2.95,–
Cn1c(=O)n(C)c2cc(S(=O)(=O)Nc3ccc(F)cc3)ccc21,–,16.4 µM (active)
O=C1CCN(Cc2ccc([N+](=O)[O-])cc2)CCN1[C@H](CO)Cc1ccccc1,-9.24,–
COc1ccc2nc(N3C(=O)C(O)=C(C(=O)c4ccco4)C3c3ccco3)sc2c1 (stereo not given),2.99,–
Cc1cccc(-n2nc3c(c2NC(=O)c2ccc(Br)o2)CSC3)c1C,-18.8,–
CC(=O)N/C(=C/c1ccc(OC(F)F)cc1)C(=O)O,6.08,–
COc1cc(OC)cc(C(=O)NCC(=O)N2CCCCCCC2)c1,-3.83,–
COc1ccc(NC(=O)C/C(C)=N/NC(=O)c2cnccn2)cc1Cl,-9.25,–
COc1cc2c(cc1OC)C(C(=O)Nc1cc(C)c(OC)c(C)c1)CC(=O)N2 (stereo not given),-5.19,–
CCOc1ccccc1-c1cc(C(=O)N2CCOCC2)c2ccccc2n1,-24.5,–
O=C(CN1C(=O)NC2(CCc3ccccc32)C1=O)NC1CCCCC1 (stereo not given),1.78,–
O=C(COC(=O)c1ccccc1SCC(=O)N1CCCC1)Nc1ccccc1OC(F)F,-0.557,–
N#C[C@]1(S(=O)(=O)c2ccccc2)C[C@@H]2ON=C(c3cccc(Br)c3)[C@@H]2C1,–,9.2 µM (active)
CC(NC(=O)CCCC1CCCCC1)c1ccc(S(N)(=O)=O)cc1 (stereo not given),9.33,–
Cc1ccc(C(=O)Oc2ccc(C(=S)N3CCOCC3)cc2)cc1,-14.9,–
O=C(c1ccccc1F)N(Cc1ccccc1)Cc1ccccc1,–,8.2 µM (active)
Cc1nnc(NCCO)c2ccccc12,-21.7,–

Structure (SMILES),"activity change, negative = growth inhibition [%]",Potency
CS(=O)(=O)N1CCc2cc(C(=O)Nc3ccccc3)ccc21,-7.48,–
COc1ccccc1CNC(=O)C1Cc2ccccc2C(=O)O1 (stereo not given),-13,–
COC(=O)c1ccc(CSc2nncn2C)cc1,-22,–
Cc1cccc(NC(=S)NCCc2ccc(Cl)cc2)c1C,–,18.4 µM (active)
O=C(CSc1n[nH]c(-c2cccnc2)n1)Nc1ccc(Cl)cc1,-6.52,–
CCN(CC)S(=O)(=O)c1cccc(C(=O)Nc2ccccc2)c1,–,20.6 µM (active)
C[C@H]1CN([C@@H](C)CO)C(=O)CCCn2cc(nn2)CO[C@@H]1CN(C)S(=O)(=O)c1ccc(-n2cccn2)cc1,-13.4,–
CCCC(=O)N1CCC1(C)C(=O)Nc1ccc(-n2cncn2)cc1 (stereo not given),-0.867,–
CCC(C)(C)NC(=O)CN(C(=O)C(=O)Nc1ccc2c(c1)OCCO2)C(C)(C)CC,-19.8,–
COc1ccccc1C(c1nnnn1C(C)(C)C)N1CCN(Cc2ccccc2)CC1 (stereo not given),-25.9,–
Cc1oc(-c2ccccc2F)nc1CS(=O)CC(=O)NCCN1CCCCC1C (stereo not given),-11.7,–
O=C(CN1CCN(S(=O)(=O)c2ccc(Cl)s2)CC1)NCc1ccc(Cl)cc1,-21,–
COc1ccc(-n2c(O)c(C=NCC(c3ccco3)N3CCCC3)c3ccccc3c2=O)cc1OC (stereo not given),–,inactive
COc1ccc(-c2noc(-c3ccc(N4CCN(c5ccccc5)CC4)c([N+](=O)[O-])c3)n2)cc1OC,–,23.1 µM (active)
COc1cccc(NC(=O)CSc2nnc(-c3cccnc3)o2)c1,-1.45,–
Cc1cccc(S(=O)(=O)N(C)C[C@H]2OCc3cnnn3CCCC(=O)N([C@@H](C)CO)C[C@H]2C)c1,-21.2,–
CCCc1c(C(=O)Nc2ccc(F)cc2)cnn1-c1ccccc1,–,14.6 µM (active)
COC(=O)CCCC1=CC2=C(c3ccccc3)C(=O)C(C)(OC(=O)C3CCCC3)C(=O)C2=CN1c1ccc(OC)cc1 (stereo not given),–,20.6 µM (active)
COc1ccc(/C=C/c2noc(-c3ccccc3O)n2)cc1OC,-13.4,–
COC(=O)c1ccc(CN2CCC(CO)(Cc3ccc(OC)cc3)CC2)cc1,5.36,–
COc1ccc([C@H]2N[C@]3(CCCN(Cc4ccco4)C3=O)[C@H]3C(=O)N(C)C(=O)[C@@H]23)cc1,-16.7,–
Cn1c(CNC(=O)C(C)(C)C)nc2ccccc21,6.61,–
Cc1ccc2nc(N3CCN(C(=O)c4ccco4)CC3)sc2c1,7.4,–
Cc1ccc(Nc2ccc(C(N)=O)cc2[N+](=O)[O-])cc1,-2.34,–
COC(=O)c1cc(NC(=O)c2sc3ccccc3c2Cl)cc(C(=O)OC)c1,-28.5,–
